Assay results reported in PubChem BioAssay (Tox21).
Records with an inconclusive call do not appear. Some structures have more than one record in an assay (separate samples or runs), and their calls can disagree. Active and inactive are the calls of the source. Calls come from the whole dose curve.

Tests used:
[1] = molecular target: Acetylcholinesterase (Homo sapiens) (UniProt P22303); experiment: Acetylcholinesterase (AChE) small molecule antagonists: colormetric cell-based qHTS assay (AID 1347395); note: nearly all actives have a fitted effect of over 30% in size; note: potency is the fitted concentration of half-maximal effect
Sequence of Acetylcholinesterase (Homo sapiens) (P22303 whole entry, looked up): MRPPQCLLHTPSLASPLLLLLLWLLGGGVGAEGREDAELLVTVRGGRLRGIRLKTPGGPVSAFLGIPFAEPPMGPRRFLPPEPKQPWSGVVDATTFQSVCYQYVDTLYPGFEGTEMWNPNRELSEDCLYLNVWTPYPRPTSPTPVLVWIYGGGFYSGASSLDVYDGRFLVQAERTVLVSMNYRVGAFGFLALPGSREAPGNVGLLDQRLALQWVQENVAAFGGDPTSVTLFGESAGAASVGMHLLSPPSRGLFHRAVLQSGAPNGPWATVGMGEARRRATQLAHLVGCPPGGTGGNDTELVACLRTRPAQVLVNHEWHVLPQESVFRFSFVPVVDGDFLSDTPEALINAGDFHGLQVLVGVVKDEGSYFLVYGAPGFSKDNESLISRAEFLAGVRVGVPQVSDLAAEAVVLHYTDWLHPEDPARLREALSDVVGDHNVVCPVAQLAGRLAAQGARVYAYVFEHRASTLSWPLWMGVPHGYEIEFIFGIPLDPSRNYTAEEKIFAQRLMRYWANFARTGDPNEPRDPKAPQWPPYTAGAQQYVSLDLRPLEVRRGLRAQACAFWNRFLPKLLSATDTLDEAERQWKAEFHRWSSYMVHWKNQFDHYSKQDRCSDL
Method in brief: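 Colorimetric read-out: DTNB detects thiocholine released when cellular AChE in SH-SY5Y cells hydrolyses acetylthiocholine. Cells attached overnight, received compound for 30 min at 37 C, then substrate mix for 90 min at 37 C.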

[2] = molecular target: Acetylcholinesterase (Homo sapiens) (UniProt P22303); experiment: Acetylcholinesterase (AChE) small molecule antagonists: enzyme-based qHTS assay (AID 1347397); settings: Potency: AChE enzyme activity inhibition; outcome: AChE enzyme activity inhibition; note: nearly all actives have a fitted effect of over 55% in size; note: potency is the fitted concentration of half-maximal effect
Method in brief: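 Compound or DMSO vehicle was pin-transferred onto recombinant human AChE (50 mU/mL as dispensed) and left 30 min at room temperature. Acetylthiocholine with DTNB then started the reaction, read colorimetrically 10 min later.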

[3] = molecular target: Acetylcholinesterase (Homo sapiens) (UniProt P22303); experiment: Acetylcholinesterase (AChE) small molecule antagonists: fluorescence cell-based qHTS assay (AID 1347398); settings: Potency: AChE activity; outcome: AChE activity; note: nearly all actives have a fitted effect of over 50% in size; note: potency is the fitted concentration of half-maximal effect
Method in brief: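 Using neuroblastoma SH-SY5Y cells as the enzyme source, test chemicals are preincubated 30 min at 37 C; AChE-driven acetylthiocholine cleavage is then quantified by thiocholine-dependent Thiolite Green fluorescence after 40 min at room temperature.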

[4] = molecular target: Acetylcholinesterase (Homo sapiens) (UniProt P22303); experiment: Acetylcholinesterase (AChE) small molecule antagonists: enzyme-based qHTS assay with human liver microsomes (AID 1347399); settings: Potency: qHTS inhibition; outcome: qHTS inhibition; note: nearly all actives have a fitted effect of over 60% in size
Method in brief: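 Recombinant human AChE (50 mU/mL in the enzyme mix) and human liver microsomes (0.25 mg/mL final) were preincubated with compound and NADPH (0.25 mg/mL final) for 30 min at 37 C. Acetylthiocholine/DTNB was then added; thiocholine was read colorimetrically after 10 min at room temperature.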
% is set by controls: 0 for no effect and ±100 for the full control effect.

N#[N+]c1ccc2c(S(=O)(=O)[O-])cccc2c1O
inactive: Potency [1] | Potency [2] | Potency [3]

Nc1ccc2cc(S(=O)(=O)O)cc(O)c2c1N=Nc1ccccc1C(F)(F)F
inactive: Potency [1] | Potency [2] | Potency [3]

COc1ccc(CCN(C)CCCC(C#N)(c2ccc(OC)c(OC)c2)C(C)C)cc1OC (configuration not stated)
inactive: Potency [1] | Potency [2] | Potency [3]

CC(C)NCC(O)COc1ccc(CC(N)=O)cc1 (configuration not stated)
inactive: Potency [1] | Potency [2] | Potency [3]

OC[C@@H](O)[C@@H](O[C@@H]1O[C@H](CO)[C@H](O)[C@H](O)[C@H]1O)[C@H](O)[C@@H](O)CO
inactive: Potency [1] | Potency [2] | Potency [3]

COCCC(=O)OC
inactive: Potency [1] | Potency [2] | Potency [3]

COc1cc(NCc2ccc3nc(N)nc(N)c3c2C)cc(OC)c1OC
active: Potency [1] 8.71 µM | Potency [2] 30.9 µM | Potency [3] 3.09 µM

O=S(=O)(c1cccc2cnccc12)N1CCCNCC1
inactive: Potency [1] | Potency [2] | Potency [3]

CN1C(=O)CC(c2ccccc2)C1=O (configuration not stated)
inactive: Potency [1] | Potency [2] | Potency [3]

C=CCCC=C
inactive: Potency [1] | Potency [2] | Potency [3]

Cc1ccccc1OCC1CO1 (configuration not stated)
inactive: Potency [1] | Potency [2] | Potency [3]

CCc1ccc(O)c(C(C)(C)C)c1
inactive: Potency [1] | Potency [2] | Potency [3] | Potency [4]

CCc1ccc(CC)cc1
inactive: Potency [1] | Potency [2] | Potency [3]

NC(=O)c1cn(Cc2c(F)cccc2F)nn1
inactive: Potency [1] | Potency [2] | Potency [3]

C/C=C/c1ccc(OC)cc1
inactive: Potency [1] | Potency [2] | Potency [3] | Potency [4]

O=C1c2ccccc2C(=O)c2cc(O)ccc21
inactive: Potency [1] | Potency [2] | Potency [3] | Potency [4]

CC(=O)NNC(C)=O
inactive: Potency [1] | Potency [2] | Potency [3] | Potency [4]

CC(C=O)Cc1ccc(C(C)C)cc1 (configuration not stated)
inactive: Potency [1] | Potency [2] | Potency [3] | Potency [4]

Cc1ccccc1OCC(=O)O
inactive: Potency [1] | Potency [2] | Potency [3] | Potency [4]

CCOC(=O)NCCC[Si](OCC)(OCC)OCC
inactive: Potency [1] | Potency [2] | Potency [3] | Potency [4]

CCOC(=O)C(C)Oc1ccc(Oc2cnc3cc(Cl)ccc3n2)cc1 (configuration not stated)
inactive: Potency [1] | Potency [2] | Potency [3] | Potency [4]

O=C(O)Cc1cccc(-c2cc(CCCCCCc3ccc(O[C@H]4O[C@H](CO)[C@@H](O)[C@H](O)[C@@H]4O)c(-c4cccc(CC(=O)O)c4)c3)ccc2O[C@H]2O[C@H](CO)[C@@H](O)[C@H](O)[C@@H]2O)c1
inactive: activity, negative = inhibition [1] 1.5% [at 0.435 µM] | activity change, negative = inhibition [2] 1.01% [at 0.435 µM] | activity change, negative = inhibition [3] 5.75% [at 0.439 µM] | activity change, negative = inhibition [4] -1.17% [at 0.435 µM]

CC1=CC(=O)c2ccccc2C1=O
inactive: Potency [1] | Potency [2] | Potency [3] | Potency [4]

C1=C\CC/C=C\CC/1
inactive: Potency [1] | Potency [2] | Potency [3] | Potency [4]

CCCCCCCCCOCC1CO1 (configuration not stated)
inactive: Potency [1] | Potency [2] | Potency [3] | Potency [4]

CC(=O)Nc1ccc(C)cc1
inactive: Potency [1] | Potency [2] | Potency [3] | Potency [4]

CC[C@H](C)C(=O)O[C@H]1C[C@@H](C)C=C2C=C[C@H](C)[C@H](CC[C@@H]3C[C@@H](O)CC(=O)O3)[C@H]21
inactive: Potency [1] | Potency [2] | Potency [3] | Potency [4]

O=C(/C=C/c1ccc(O)c(O)c1)O[C@@H](C(=O)O)[C@@H](OC(=O)/C=C/c1ccc(O)c(O)c1)C(=O)O
inactive: Potency [1] | Potency [2] | Potency [3] | Potency [4]

NC(=O)c1ncn([C@@H]2O[C@H](CO)[C@@H](O)[C@H]2O)n1
inactive: Potency [1] | Potency [2] | Potency [3] | Potency [4]

O=C(O)CP(=O)(O)O
inactive: Potency [1] | Potency [2] | Potency [3] | Potency [4]

CC(C)(CCC(=O)O)C(=O)O
inactive: Potency [1] | Potency [2] | Potency [3] | Potency [4]

CC(=O)O[C@]1(C(C)=O)CC[C@H]2[C@@H]3C[C@H](C)C4=CC(=O)CC[C@]4(C)[C@H]3CC[C@@]21C
inactive: Potency [1] | Potency [2] | Potency [3] | Potency [4]

O=C(c1ccc(O)cc1O)c1ccc(O)cc1O
inactive: Potency [1] | Potency [2] | Potency [3] | Potency [4]

O=C1c2ccccc2CCc2ccccc21
inactive: Potency [1] | Potency [2] | Potency [3] | Potency [4]

C=CC(=O)OCC(Br)CBr (configuration not stated)
inactive: Potency [1] | Potency [2] | Potency [3] | Potency [4]

CC(C)c1ccccc1N
inactive: Potency [1] | Potency [2] | Potency [3] | Potency [4]

Oc1cn2c(n1)Nc1ccc(Cl)c(Cl)c1C2
inactive: activity, negative = inhibition [1] -9.64% [at 23.6 µM] | activity change, negative = inhibition [2] 0.842% [at 23.6 µM] | activity change, negative = inhibition [3] -3.43% [at 23.8 µM] | activity change, negative = inhibition [4] 0.168% [at 23.6 µM]

Nc1[nH]c(=O)ncc1F
inactive: Potency [1] | Potency [2] | Potency [3] | Potency [4]

CC1(C)C(=O)NC(=O)N1CO
inactive: Potency [1] | Potency [2] | Potency [3] | Potency [4]

CCCCCC(=O)O[C@]1(C(C)=O)CC[C@H]2[C@@H]3CCC4=CC(=O)CC[C@]4(C)[C@H]3CC[C@@]21C
inactive: Potency [1] | Potency [2] | Potency [3] | Potency [4]

C=C(C)OC(C)=O
inactive: Potency [1] | Potency [2] | Potency [4]
32.7 µM (active) and inactive: Potency [3]

O=C(O)c1ccc(C(=O)O)cc1
inactive: Potency [1] | Potency [2] | Potency [3] | Potency [4]

COc1ccc(C(=O)c2cccc(O)c2)c(OC)c1
inactive: Potency [1] | Potency [2] | Potency [3] | Potency [4]

CC(C(=O)O)c1ccc(/C=C2\CCCCC2=O)cc1 (configuration not stated)
inactive: Potency [1] | Potency [2] | Potency [3] | Potency [4]

CCC(C)(C)C(=O)O[C@H]1C[C@@H](C)C=C2C=C[C@H](C)[C@H](CC[C@@H]3C[C@@H](O)CC(=O)O3)[C@H]21
inactive: Potency [1] | Potency [2] | Potency [3] | Potency [4]

O=C(/C=C/c1ccccc1)OCc1ccccc1
inactive: Potency [1] | Potency [2] | Potency [3] | Potency [4]

CCNCCO
inactive: Potency [1] | Potency [2] | Potency [3] | Potency [4]

COc1nccnc1CC(C)C
inactive: Potency [1] | Potency [2] | Potency [3] | Potency [4]

Cc1nc(C2CCCCC2)c(-c2ccc(S(N)(=O)=O)c(F)c2)o1
inactive: Potency [1] | Potency [2] | Potency [3] | Potency [4]

CCCCCCCCCCOC(C)=O
inactive: Potency [1] | Potency [2] | Potency [3] | Potency [4]

C[C@]12CCC(=O)C=C1CC[C@H]1[C@@H]3CC[C@](O)(C(=O)CO)[C@@]3(C)C[C@H](O)[C@@]12F
inactive: Potency [1] | Potency [2] | Potency [3] | Potency [4]

CC(COCCO)OCCO (configuration not stated)
inactive: Potency [1] | Potency [2] | Potency [3] | Potency [4]

OCCOCCOCCO
inactive: Potency [1] | Potency [2] | Potency [3] | Potency [4]

CCOC(=O)CC(=O)OCC
inactive: Potency [1] | Potency [2] | Potency [3] | Potency [4]

CCCC1CCC(=O)O1 (configuration not stated)
inactive: Potency [1] | Potency [2] | Potency [3] | Potency [4]
